Experimental data published in paper PMC11006913.

Key:
Assay in all cases: PBM; 200 nM protein, PBS
Settings in all cases: dsDNA, one strand shown
VENTX = biological target: T1, VENTX (Homo sapiens, UniProt O95231 78-163, R121Q)
T1 sequence: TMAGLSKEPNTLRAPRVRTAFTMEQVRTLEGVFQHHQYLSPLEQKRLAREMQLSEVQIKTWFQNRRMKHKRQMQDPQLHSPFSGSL

HOXA4 [1] = biological target: HOXA4 (Homo sapiens, UniProt Q00056 201-287, W262R)
HOXA7 [2] = biological target: HOXA7 (Homo sapiens, UniProt P31268 116-202)
ALX4 [3] = biological target: ALX4 (Homo sapiens, UniProt Q9H161 200-286)
PRRX1 [4] = biological target: PRRX1 (Homo sapiens, UniProt P54821 80-166, F113S)
HOXB6 [5] = biological target: HOXB6 (Homo sapiens, UniProt P17509 132-218, K202E)
ALX4 [6] = biological target: ALX4 (Homo sapiens, UniProt Q9H161 200-286, Q225E)
HOXA2 = HOXA2 (Homo sapiens, UniProt O43364 129-215, R185T)
ALX1 [7] = biological target: ALX1 (Homo sapiens, UniProt Q15699 118-204, L144V)
ALX1 [8] = biological target: ALX1 (Homo sapiens, UniProt Q15699 118-204, L144R)
HOXA4 [9] = biological target: HOXA4 (Homo sapiens, UniProt Q00056 201-287)
MSX2 = MSX2 (Homo sapiens, UniProt P35548 130-214)
VAX1 [10] = biological target: VAX1 (Homo sapiens, UniProt Q5SQQ9 86-172, T142I)
HOXA7 [11] = biological target: HOXA7 (Homo sapiens, UniProt P31268 116-202, W177C)
ALX1 [12] = biological target: ALX1 (Homo sapiens, UniProt Q15699 118-204)
HOXA4 [13] = biological target: HOXA4 (Homo sapiens, UniProt Q00056 201-287, W262F)
PRRX1 [14] = biological target: PRRX1 (Homo sapiens, UniProt P54821 80-166)
VAX1 [15] = biological target: VAX1 (Homo sapiens, UniProt Q5SQQ9 86-172, K157R)
HOXB6 [16] = biological target: HOXB6 (Homo sapiens, UniProt P17509 132-218)
HOXB6 (Homo sapiens, UniProt P17509 132-218), sequence (P17509 132-218): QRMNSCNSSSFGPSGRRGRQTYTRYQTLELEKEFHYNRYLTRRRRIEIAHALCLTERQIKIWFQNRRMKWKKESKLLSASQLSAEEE

ALX1 (Homo sapiens, UniProt Q15699 118-204), sequence (Q15699 118-204): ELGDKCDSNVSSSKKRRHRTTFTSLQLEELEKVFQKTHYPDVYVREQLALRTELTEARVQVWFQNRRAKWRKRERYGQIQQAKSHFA
PRRX1 (Homo sapiens, UniProt P54821 80-166), sequence (P54821 80-166): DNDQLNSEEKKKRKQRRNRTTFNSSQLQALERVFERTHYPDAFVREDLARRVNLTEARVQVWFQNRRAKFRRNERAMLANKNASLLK
VAX1 (Homo sapiens, UniProt Q5SQQ9 86-172, T142I), sequence (Q5SQQ9 86-172 T142I): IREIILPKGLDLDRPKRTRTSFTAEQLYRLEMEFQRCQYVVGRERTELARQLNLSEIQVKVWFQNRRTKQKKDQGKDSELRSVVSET
HOXA2, sequence (O43364 129-215 R185T): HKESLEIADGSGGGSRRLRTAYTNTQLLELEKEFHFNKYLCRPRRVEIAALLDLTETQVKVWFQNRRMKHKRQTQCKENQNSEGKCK
HOXB6 (Homo sapiens, UniProt P17509 132-218, K202E), sequence (P17509 132-218 K202E): as the sequence (P17509 132-218) above, with K71E counted along it
HOXA4 (Homo sapiens, UniProt Q00056 201-287), sequence (Q00056 201-287): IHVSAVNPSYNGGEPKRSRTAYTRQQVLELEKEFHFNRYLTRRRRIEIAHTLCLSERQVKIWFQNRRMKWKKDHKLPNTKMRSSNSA
HOXA7 (Homo sapiens, UniProt P31268 116-202), sequence (P31268 116-202): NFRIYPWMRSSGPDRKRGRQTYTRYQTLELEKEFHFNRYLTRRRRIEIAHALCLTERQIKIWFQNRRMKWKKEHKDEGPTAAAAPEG
ALX1 (Homo sapiens, UniProt Q15699 118-204, L144R), sequence (Q15699 118-204 L144R): as the sequence (Q15699 118-204) above, with L27R counted along it
ALX4 (Homo sapiens, UniProt Q9H161 200-286, Q225E), sequence (Q9H161 200-286 Q225E): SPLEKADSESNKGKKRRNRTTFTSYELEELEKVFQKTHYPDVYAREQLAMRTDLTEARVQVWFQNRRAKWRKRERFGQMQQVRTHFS
PRRX1 (Homo sapiens, UniProt P54821 80-166, F113S), sequence (P54821 80-166 F113S): as the sequence (P54821 80-166) above, with F34S counted along it
HOXA4 (Homo sapiens, UniProt Q00056 201-287, W262F), sequence (Q00056 201-287 W262F): as the sequence (Q00056 201-287) above, with W62F counted along it
ALX4 (Homo sapiens, UniProt Q9H161 200-286), sequence (Q9H161 200-286): as the sequence (Q9H161 200-286 Q225E) above, with E26Q counted along it
MSX2, sequence (P35548 130-214): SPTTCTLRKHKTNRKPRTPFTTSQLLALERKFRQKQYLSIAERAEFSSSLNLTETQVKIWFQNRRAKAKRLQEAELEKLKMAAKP
VAX1 (Homo sapiens, UniProt Q5SQQ9 86-172, K157R), sequence (Q5SQQ9 86-172 K157R): as the sequence (Q5SQQ9 86-172 T142I) above, with I57T, K72R counted along it
HOXA7 (Homo sapiens, UniProt P31268 116-202, W177C), sequence (P31268 116-202 W177C): as the sequence (P31268 116-202) above, with W62C counted along it
HOXA4 (Homo sapiens, UniProt Q00056 201-287, W262R), sequence (Q00056 201-287 W262R): as the sequence (Q00056 201-287) above, with W62R counted along it
ALX1 (Homo sapiens, UniProt Q15699 118-204, L144V), sequence (Q15699 118-204 L144V): as the sequence (Q15699 118-204) above, with L27V counted along it

Sequence	binding signal (VENTX)	binding signal (HOXA4 [1])	binding signal (HOXA7 [2])	binding signal (ALX4 [3])	binding signal (PRRX1 [4])	binding signal (HOXB6 [5])	binding signal (ALX4 [6])	binding signal (HOXA2)	binding signal (ALX1 [7])	binding signal (ALX1 [8])	binding signal (HOXA4 [9])	binding signal (MSX2)	binding signal (VAX1 [10])	binding signal (HOXA7 [11])	binding signal (ALX1 [12])	binding signal (HOXA4 [13])	binding signal (PRRX1 [14])	binding signal (VAX1 [15])	binding signal (HOXB6 [16])
AGCAATTA	12 upbm affinity estimate (log intensity, higher = more binding, comparable within an allelic series)	10.5 upbm affinity estimate (log intensity, higher = more binding, comparable within an allelic series)	11.7 upbm affinity estimate (log intensity, higher = more binding, comparable within an allelic series)	13.8 upbm affinity estimate (log intensity, higher = more binding, comparable within an allelic series)	11.1 upbm affinity estimate (log intensity, higher = more binding, comparable within an allelic series)	9.92 upbm affinity estimate (log intensity, higher = more binding, comparable within an allelic series)	13 upbm affinity estimate (log intensity, higher = more binding, comparable within an allelic series)	12.8 upbm affinity estimate (log intensity, higher = more binding, comparable within an allelic series)	11.6 upbm affinity estimate (log intensity, higher = more binding, comparable within an allelic series)	11.3 upbm affinity estimate (log intensity, higher = more binding, comparable within an allelic series)	13.7 upbm affinity estimate (log intensity, higher = more binding, comparable within an allelic series)	14.1 upbm affinity estimate (log intensity, higher = more binding, comparable within an allelic series)	12.8 upbm affinity estimate (log intensity, higher = more binding, comparable within an allelic series)	8.7 upbm affinity estimate (log intensity, higher = more binding, comparable within an allelic series)	12.2 upbm affinity estimate (log intensity, higher = more binding, comparable within an allelic series)	11.5 upbm affinity estimate (log intensity, higher = more binding, comparable within an allelic series)	13.3 upbm affinity estimate (log intensity, higher = more binding, comparable within an allelic series)	12.7 upbm affinity estimate (log intensity, higher = more binding, comparable within an allelic series)	12 upbm affinity estimate (log intensity, higher = more binding, comparable within an allelic series)
TCAATTAA	12 upbm affinity estimate (log intensity, higher = more binding, comparable within an allelic series)	10.7 upbm affinity estimate (log intensity, higher = more binding, comparable within an allelic series)	11.5 upbm affinity estimate (log intensity, higher = more binding, comparable within an allelic series)	14.1 upbm affinity estimate (log intensity, higher = more binding, comparable within an allelic series)	11.3 upbm affinity estimate (log intensity, higher = more binding, comparable within an allelic series)	9.94 upbm affinity estimate (log intensity, higher = more binding, comparable within an allelic series)	13.8 upbm affinity estimate (log intensity, higher = more binding, comparable within an allelic series)	13.1 upbm affinity estimate (log intensity, higher = more binding, comparable within an allelic series)	12 upbm affinity estimate (log intensity, higher = more binding, comparable within an allelic series)	11.7 upbm affinity estimate (log intensity, higher = more binding, comparable within an allelic series)	13.9 upbm affinity estimate (log intensity, higher = more binding, comparable within an allelic series)	13.9 upbm affinity estimate (log intensity, higher = more binding, comparable within an allelic series)	13.1 upbm affinity estimate (log intensity, higher = more binding, comparable within an allelic series)	8.86 upbm affinity estimate (log intensity, higher = more binding, comparable within an allelic series)	12.6 upbm affinity estimate (log intensity, higher = more binding, comparable within an allelic series)	11.8 upbm affinity estimate (log intensity, higher = more binding, comparable within an allelic series)	13.5 upbm affinity estimate (log intensity, higher = more binding, comparable within an allelic series)	13 upbm affinity estimate (log intensity, higher = more binding, comparable within an allelic series)	11.9 upbm affinity estimate (log intensity, higher = more binding, comparable within an allelic series)
CTAATTAG	13 upbm affinity estimate (log intensity, higher = more binding, comparable within an allelic series)	10.8 upbm affinity estimate (log intensity, higher = more binding, comparable within an allelic series)	11.9 upbm affinity estimate (log intensity, higher = more binding, comparable within an allelic series)	14.7 upbm affinity estimate (log intensity, higher = more binding, comparable within an allelic series)	12 upbm affinity estimate (log intensity, higher = more binding, comparable within an allelic series)	10.2 upbm affinity estimate (log intensity, higher = more binding, comparable within an allelic series)	14.6 upbm affinity estimate (log intensity, higher = more binding, comparable within an allelic series)	14.2 upbm affinity estimate (log intensity, higher = more binding, comparable within an allelic series)	12.5 upbm affinity estimate (log intensity, higher = more binding, comparable within an allelic series)	12.1 upbm affinity estimate (log intensity, higher = more binding, comparable within an allelic series)	14.2 upbm affinity estimate (log intensity, higher = more binding, comparable within an allelic series)	14.2 upbm affinity estimate (log intensity, higher = more binding, comparable within an allelic series)	14.1 upbm affinity estimate (log intensity, higher = more binding, comparable within an allelic series)	8.87 upbm affinity estimate (log intensity, higher = more binding, comparable within an allelic series)	13.2 upbm affinity estimate (log intensity, higher = more binding, comparable within an allelic series)	12.6 upbm affinity estimate (log intensity, higher = more binding, comparable within an allelic series)	13.7 upbm affinity estimate (log intensity, higher = more binding, comparable within an allelic series)	14.3 upbm affinity estimate (log intensity, higher = more binding, comparable within an allelic series)	12.2 upbm affinity estimate (log intensity, higher = more binding, comparable within an allelic series)
GGCAGGCC									6.33 upbm affinity estimate (log intensity, higher = more binding, comparable within an allelic series)	6.11 upbm affinity estimate (log intensity, higher = more binding, comparable within an allelic series)					6.33 upbm affinity estimate (log intensity, higher = more binding, comparable within an allelic series)				
CAATTAGC	12.6 upbm affinity estimate (log intensity, higher = more binding, comparable within an allelic series)	10.5 upbm affinity estimate (log intensity, higher = more binding, comparable within an allelic series)	11.3 upbm affinity estimate (log intensity, higher = more binding, comparable within an allelic series)	14.1 upbm affinity estimate (log intensity, higher = more binding, comparable within an allelic series)	11.1 upbm affinity estimate (log intensity, higher = more binding, comparable within an allelic series)		13.5 upbm affinity estimate (log intensity, higher = more binding, comparable within an allelic series)	13.4 upbm affinity estimate (log intensity, higher = more binding, comparable within an allelic series)	11.9 upbm affinity estimate (log intensity, higher = more binding, comparable within an allelic series)	11.5 upbm affinity estimate (log intensity, higher = more binding, comparable within an allelic series)	13.9 upbm affinity estimate (log intensity, higher = more binding, comparable within an allelic series)	14.1 upbm affinity estimate (log intensity, higher = more binding, comparable within an allelic series)	13.3 upbm affinity estimate (log intensity, higher = more binding, comparable within an allelic series)	8.77 upbm affinity estimate (log intensity, higher = more binding, comparable within an allelic series)	12.8 upbm affinity estimate (log intensity, higher = more binding, comparable within an allelic series)	11.5 upbm affinity estimate (log intensity, higher = more binding, comparable within an allelic series)	13.4 upbm affinity estimate (log intensity, higher = more binding, comparable within an allelic series)	13.3 upbm affinity estimate (log intensity, higher = more binding, comparable within an allelic series)	
